Compound activity (PubChem BioAssay)
Hits are enriched below; roughly 3.5% of the tested compounds scored in any of these assays.
CHRM1 PAM = human M1 muscarinic receptor positive allosteric modulators, primary screen, CHO-K1 cells, Fluo-8 calcium fluorescence, 1536-well; AID 588819, 2011; 0.088% of 360,000 active; CHO-K1 hM1, ACh EC20; 0% = ACh EC20, 100% = maximal ACh; activation, % at 3 µM; in the data active means activation above about 19%, passing the limit was not always enough
Target sequence (P11229 whole entry, looked up): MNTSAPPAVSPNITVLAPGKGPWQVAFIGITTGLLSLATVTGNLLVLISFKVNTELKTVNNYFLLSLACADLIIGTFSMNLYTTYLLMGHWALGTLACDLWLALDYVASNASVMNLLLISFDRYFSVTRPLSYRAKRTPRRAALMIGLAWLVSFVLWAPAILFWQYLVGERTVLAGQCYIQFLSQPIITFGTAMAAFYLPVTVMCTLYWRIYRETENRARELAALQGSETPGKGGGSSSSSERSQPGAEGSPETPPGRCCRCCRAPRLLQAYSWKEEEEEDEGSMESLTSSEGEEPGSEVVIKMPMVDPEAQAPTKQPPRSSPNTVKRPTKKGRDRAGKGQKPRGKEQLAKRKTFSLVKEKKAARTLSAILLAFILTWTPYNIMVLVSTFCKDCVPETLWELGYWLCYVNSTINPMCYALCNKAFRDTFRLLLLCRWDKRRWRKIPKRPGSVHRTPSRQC
SKN-1 inh = suppressors of acrylamide-induced Pgst-4::GFP reporter in worms, primary screen, SKN-1 inhibitor project, whole organism, uHTS, GFP/RFP fluorescence ratio, strain VP596 | 0.49% of 360,000 active | C. elegans VP596 Pgst-4::GFP/RFP ratio, 24 h | AID 624304, 2012 | inhibition, % at 21.8 µM;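 active means interference check ratio from 0.5 to 1.5 plus GFP to RFP signal ratio inhibition reaching or exceeding a fixed threshold, cut at about 30% in these data, passing the limit was not always enough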
M1 antag = human M1 muscarinic receptor antagonists, primary screen, CHO-K1 cells, Fluo-8 calcium fluorescence, 1536-well. AID 588852, 2011. 1.3% of 360,000 active. CHO-K1 hM1, ACh EC80 antagonist. inhibition, % at 3 µM;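 active means percent inhibition above its own plate's cutoff, namely the mean of that plate's compound wells plus 3 SD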;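 further: peak over basal fluorescence ratio during 140 s after agonist addition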
ATG4B inh = ATG4B protease inhibitors, primary screen, biochemical, fluorescence, uHTS; Cysteine protease ATG4B (Homo sapiens), Q9Y4P1; ATG4B cleavage of LC3-PLA2, NBD-HPC fluorescence, 1 h; inhibition, % at 8.33 µM; 0.51% of 340,000 active; AID 504462, 2011; in the data active means inhibition above about 40%
CHRM1 agonist = human M1 muscarinic receptor agonists, primary screen, Fluo-8 calcium fluorescence, CHO-K1 cells, HTS. Muscarinic acetylcholine receptor M1 (Homo sapiens), P11229. CHO-K1 hM1, agonist mode; 0% DMSO, 100% acetylcholine EC100. activation, % at 3 µM. 0.33% of 360,000 active;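 active means activation above the run's mean compound activation plus 3 SD, cut at about 16% in these data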;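 further: peak over basal fluorescence ratio within a 140 s kinetic read after compound addition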
Myeloid diff 2 = induction of myeloid progenitor differentiation, primary screen, cell-based, flow cytometry, MLPCN library. ER-HoxA9 myeloid progenitors, lysozyme-GFP differentiation. calls only at 10 µM. 1% of 360,000 active;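 active means normalized GFP-positive differentiation at or above the plate's own cutoff, the solvent-only control mean plus 3 SD; inconclusive means no clear call, values can overlap the other calls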;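 further: cells exposed to compound for four days before flow analysis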
ATG4B conf = ATG4B protease inhibitors, retest, confirmation, biochemical, fluorescence, single concentration. shares compounds with ATG4B inh. ATG4B protease fluorescent substrate cleavage assay. inhibition, % at 8.33 µM. 92% of 320 active. AID 504757, 2011; in the data active means inhibition above about 39%
PLA2 ctr = PLA2 enzyme inhibition, counter-screen for ATG4B inhibitor project, biochemical, single concentration, uHTS hits; shares compounds with ATG4B inh; purified PLA2, NBD-C6-HPC fluorescence, 45 min; AID 588402, 2011; 66% of 1,600 active; inhibition, % at 8.33 µM; in the data active means inhibition above about 50%
Target sequence (P04054 whole entry, looked up): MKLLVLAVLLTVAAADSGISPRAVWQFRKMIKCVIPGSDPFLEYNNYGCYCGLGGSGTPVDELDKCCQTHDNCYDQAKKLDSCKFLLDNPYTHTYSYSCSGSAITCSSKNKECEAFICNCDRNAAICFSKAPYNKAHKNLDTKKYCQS
Hits are given with their value; - = inactive; ? = inconclusive; . = not tested or not shown; + = active, no number; ! = not active in a repeat.

SMILES	CHRM1 PAM	SKN-1 inh	M1 antag	ATG4B inh	CHRM1 agonist	Myeloid diff 2	PLA2 ctr	others
COc1ccc(-c2csc(N(CCCN(C)C)C(=O)c3ccccc3F)n2)cc1	-	-	-	-	-	-	.
CN1CCN(c2ccc(Cl)cc2NC(=O)CN2C(=O)NC(C)(c3ccccc3)C2=O)CC1 (centres undefined)	-	-	-	-	-	-	.
COc1cccc(N2CCN(CC(=O)C34CC5CC(CC(C5)C3)C4)CC2)c1	-	-	-	-	-	-	.
COc1ccc(-c2ccc3c(c2)S(=O)(=O)c2cccc(C(=O)NCc4cccc(OC(F)(F)F)c4)c2C3=O)cc1OC	-	-	-	70	-	-	70
COc1ccc2c(-c3ccccc3)cc(SCC(N)=O)nc2c1	-	-	-	57.9	-	+	57.4
CCOC(=O)c1sc(NC(=O)CCCn2nc([N+](=O)[O-])c(Cl)c2C)c(C(=O)OCC)c1C	-	-	-	57.0	-	?	52.0
CCCC(=O)N1CCC1(C)C(=O)NS(=O)(=O)c1cccc(F)c1 (centres undefined)	-	-	-	.	-	-	.
O=C(/C=C/N1CCOCC1)c1coc2ccccc12	-	-	-	44	-	-	-
Cc1ccc(-c2nnc(SCc3ccccc3F)o2)cc1	-	-	-	47.9	-	-	-	ATG4B conf=68.7
Cc1cc(N/N=C/c2ccccc2Cl)nc(NCc2ccccc2)n1	-	-	-	85	-	-	91
COc1cc(/C=C(/C#N)C(=O)c2c(C)[nH]c3ccccc23)ccc1OCC#N	-	-	-	-	-	-	.
O=C1N[C@@H](c2ccccc2)COC(=O)[C@@H](Cc2ccc(F)cc2)C/C=C\C[C@@H]1CC(=O)N(CCO)Cc1ccccc1	-	-	-	50	-	?	54
O=C(CCCSc1nc2ccccc2c(=O)[nH]1)c1ccccc1	-	-	-	-	-	-	.
CC/C=C\C/C=C\C/C=C\CCCCCCCC(=O)O	-	-	-	46	-	-	-	ATG4B conf=63
O=C1Nc2ccc(Br)cc2/C1=C/C(=O)c1ccc2c(c1)OCO2	-	-	-	-	-	-	.
Cc1ccc(C(=O)O)cc1N=Cc1cc(Br)cc(Br)c1O	-	-	-	44	-	-	-	ATG4B conf=59
COc1ccc(S(=O)(=O)Nc2nc3ccccc3nc2Nc2cccc(C(=O)O)c2)cc1	-	-	-	-	-	-	.
O=C(NCc1ccc2c(c1)OCO2)C(=O)NCC1OCCCN1S(=O)(=O)c1cc(F)ccc1F (centres undefined)	-	-	-	-	-	-	.
Cc1ccc(CS(=O)Cc2ccc(C(=O)NCc3ccccc3Br)o2)cc1 (centres undefined)	-	-	-	63	-	-	69
Fc1cccc2sc(Nc3nnc(-c4ccccc4)o3)nc12	-	-	-	-	-	-	.
CCCCCCCCCCCCCCCC[N+](C)(C)CCN(Cc1ccc(OC)cc1)c1ncccn1	-	59	-	67	-	.	61
Cc1cccc(C)c1OCC(O)Cn1c2ccccc2c2ccccc21 (centres undefined)	-	-	-	53	-	-	61
Cc1nn(Cc2c(F)c(F)c(F)c(F)c2F)c(C)c1NC(=O)c1ccc(COc2ccccc2Cl)o1	-	-	-	67.5	-	-	79.0
O=C(O)CN1C(=O)/C(=C/c2ccc(N3CCCCC3)o2)SC1=S	-	-	-	-	-	-	.
COC(=O)c1cccc(NC(=S)Nc2cccc(Cl)c2Cl)c1	-	-	-	44	-	-	-
SMILES	CHRM1 PAM	SKN-1 inh	M1 antag	ATG4B inh	CHRM1 agonist	Myeloid diff 2	PLA2 ctr	others
O=C(NCCSCc1ccco1)Nc1cc(Cl)cc(Cl)c1	-	-	-	46	-	-	62
CN1/C(=C\C(=S)NC(=O)c2ccccc2Cl)C(C)(C)c2ccccc21	-	-	-	49.0	-	+	-
O=C(/C=C/c1ccccc1O)c1ccc(Cl)cc1	-	-	-	69	-	-	88
Cc1ccc(NC(=O)C2CCN(S(=O)(=O)c3ccc4c(c3)NC(=O)C(C)S4)CC2)cc1C (centres undefined)	-	-	-	-	-	-	.
CCCS(=O)(=O)NC(=O)C1(C)CCCN(C(=O)c2ccccc2)C1 (centres undefined)	-	-	-	.	-	-	.
Nc1nn(-c2ccccc2)c(N)c1N=Nc1ccccc1F	-	-	-	70	-	?	72
O=c1[nH]c(Nc2ccccc2)cc2ccccc12	-	-	-	-	-	-	-	ATG4B conf=75
Cc1cccc(NC(=O)CSc2nc3ccccc3c(=O)n2C)c1	-	-	-	-	-	-	.
Nc1ccc(Sc2ccccc2)nc1	-	-	-	-	-	-	.
Cc1cccc(C)c1NS(=O)(=O)c1ccc(NC(=O)c2ccc(Cl)c([N+](=O)[O-])c2)cc1	-	-	-	49	-	-	-
CCc1nc2ccc(C(=O)Nc3cccc(OCC(=O)N(C)C)c3)cn2c1N(C)Cc1ccc(N(C)C)cc1	-	-	-	.	-	-	.
Cc1c(CCC(=O)O)c(=O)oc2cc3occ(C(C)(C)C)c3cc12	-	-	-	44	-	-	61
C#CCOCCOCCOCCNc1nc(N2CCN(C(=O)CCCCCCCCCCNC(=O)[C@H](CCCCN)n3cc(C)nn3)CC2)nc(N2CCN(C(=O)CCCCCCCCCCNC(=O)[C@@H]([C@H](C)O)n3cc(C)nn3)CC2)n1	-	-	-	-	-	-	.
CCOC(=O)c1sc(-c2ccccc2)cc1NC(=O)Nc1ccccc1	-	-	-	41	-	-	-	ATG4B conf=83
N#Cc1c(NC(=O)Cn2c(=O)oc3ccccc32)oc(-c2ccccc2)c1-c1ccccc1	-	-	-	50	-	-	58
Cc1ccc(S(=O)(=O)N(CC(=O)Nc2cccc([N+](=O)[O-])c2)C2CCCCC2)cc1	-	-	-	45	-	-	51
Cc1nc(C(C)NC(=O)c2cc(COc3ccc(C)c(C)c3)on2)c(C)s1 (centres undefined)	-	-	-	-	-	-	.
